The results in this text go back to PubChem BioAssay (EPA / NIEHS).

The nature of test [1]: CCTE_Shafer_MEA_dev_burst_duration_mean: CCTE's Neural Network Formation Assay for Mean Burst Duration, Shafer Lab (AID 2284045).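 As to AC50: curve fitted for loss meaning shorter burst duration than DMSO.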 An outline of the steps:
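Network-formation assay in primary rat cortical neurons; treatment spans twelve days of development. Mean burst duration per well is integrated by trapezoidal AUC and fitted in the loss-of-signal direction against DMSO baseline.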

Test [2] is described as follows: CCTE_Shafer_MEA_dev_interburst_interval_mean: CCTE's Neural Network Formation Assay for Mean Interburst Interval, Shafer Lab (AID 2284046).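 Also: well-mean interburst interval of bursting electrodes as AUC over four recording days; curve fitted for decrease in interburst interval relative to DMSO.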 In outline: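 Network formation assay in primary rat cortical cultures, exposed from DIV 0 to 12. Mean interburst interval per well, integrated as AUC over four recordings.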
A short description of test [3]: CCTE_Shafer_MEA_dev_inter_network_spike_interval_mean: CCTE's Neural Network Formation Assay for Mean Inter-network Spike Interval, Shafer Lab (AID 2284047).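 As to AC50: potency for a decrease in mean inter-network spike interval below DMSO.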 An outline of the steps: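 Compound was given at plating to primary rat cortical neurons and renewed with full medium changes on DIV 5 and 9. Extracellular activity was recorded on days 5, 7, 9, 12; AUC values were fitted for loss relative to DMSO control.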

A short description of test [4]: CCTE_Shafer_MEA_dev_network_spike_number: CCTE's Neural Network Formation Assay for Number of Network Spikes, Shafer Lab (AID 2284048).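 Also: synchronized bursts across electrodes counted on days 5 7 9 12 and integrated as AUC.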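 As to AC50: fit as a loss of signal meaning fewer network spikes than DMSO.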 An outline of the steps:
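Extracellular recordings from 16-electrode wells track network formation in rat cortical cultures under continuous treatment from plating. The endpoint is network spike number, expressed as AUC across DIV 5–12 relative to DMSO vehicle.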

Test [5] can be described thus: CCTE_Shafer_MEA_dev_network_spike_peak: CCTE's Neural Network Formation Assay for Mean Number of Electrodes in Network Spike, Shafer Lab (AID 2284049).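 As to AC50: fitted for loss of signal meaning fewer electrodes in network spikes than DMSO.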 An outline of the steps: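 Continuous 12-day exposure of rat cortical cultures, starting at plating, on MEA plates. Endpoint: electrodes participating in network-spike peaks, AUC across DIV 5–12, DMSO as negative control.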

Another test relates to DIO2 (gene 1734). The test is described as follows: CCTE_GLTED_hDIO2: CCTE's human Deiodinase 2 (DIO2) Inhibition Assay, Great Lakes Toxicology and Ecology Division (GLTED) Lab (AID 2284050; active = hit-call score of the fitted dose curve at least 0.9, where 1 is the maximum). An outline of the steps:
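Iodide released by human deiodinase 2 over 3 h with test chemical, measured spectrophotometrically via Sandell-Kolthoff cerium/arsenic reaction. Run n=3; inhibition referenced to DMSO.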

Test [6] can be described thus: CCTE_Shafer_MEA_dev_spike_duration_mean: CCTE's Neural Network Formation Assay for Mean Spike Duration, Shafer Lab (AID 2284051).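 Also: mean network spike duration pooled as area under curve over DIV 5 to 12 recordings.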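 As to AC50: potency for a decrease in mean network spike duration versus DMSO.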 An outline of the steps: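 With DMSO as baseline, loss of mean network spike duration was scored from extracellular recordings of rat cortical neurons on MEA plates. Exposure spanned plating to DIV 12; the four recording days were collapsed into one AUC value.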

Test [7] in a line: CCTE_Shafer_MEA_dev_network_spike_duration_std: CCTE's Neural Network Formation Assay for Standard Deviation of Network Spike Duration, Shafer Lab (AID 2284052).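 Also: area under curve of spike duration SD across recording days 5 to 12; hits are decreases in network spike duration SD versus DMSO vehicle.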 An outline of the steps:
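Developing networks of rat cortical neurons were exposed over twelve days in vitro on 48-well MEA plates. Trapezoidal AUC of recordings (DIV 5–12) was analysed for signal loss relative to DMSO vehicle.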

Test [8] is described as follows: CCTE_Shafer_MEA_dev_per_network_spike_spike_number_mean: CCTE's Neural Network Formation Assay for Mean Number of Spikes in a Network Spike, Shafer Lab (AID 2284053). An outline of the steps:
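First, rat cortical cells (1.5 x 10^5/well) were seeded onto MEA wells; second, dosing began at plating and was refreshed on DIV 5 and 9; finally, network-spike spike counts across DIV 5–12 were summarized as AUC.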

A short description of test [9]: CCTE_Shafer_MEA_dev_per_network_spike_spike_percent: CCTE's Neural Network Formation Assay for Percent of Spikes in a Network Spike, Shafer Lab (AID 2284054). In outline:
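Developing networks of rat cortical neurons are dosed at day 0 and recorded extracellularly four times up to day 12. The endpoint is the area under the curve of percent spikes in network spikes, fitted in the negative direction relative to DMSO.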

The next test concerns DIO3 (gene 1735). The test is described as follows: CCTE_GLTED_hDIO3: CCTE's human Deiodinase 3 (DIO3) Inhibition Assay, Great Lakes Toxicology and Ecology Division (GLTED) Lab (AID 2284055; active = hit-call score of the fitted dose curve at least 0.9, where 1 is the maximum;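 as to AC50: potency is for inhibition seen as loss of released iodide signal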). In outline:
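Inhibition is read as reduced iodide release, measured spectrophotometrically by the Sandell-Kolthoff cerium/arsenic reaction. Adenovirus-expressed human DIO3 enzyme is exposed to chemical for 3 h, n=3 plates. Iodinated chemicals, nitrite, iron or thiocyanate may interfere.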

Test [10] in a line: UKN5_HCS_SBAD2_cell_viability: Viability Assessment in the University of Konstanz (UKN) Leist Lab Neurite Outgrowth Assay in human iPSC-derived immature Dorsal Root Ganglia Neurons (UKN5) (AID 2284056). An outline of the steps:
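iPSC-derived immature peripheral neurons (SBAD2) seeded on Matrigel with CHIR99021, SU5402 and DAPT, dosed 1 h later for 24 h. Viability from Hoechst H-33342 and calcein-AM live staining, high-content imaging; bidirectional fit versus DMSO.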

Test [11] can be described thus: CCTE_Shafer_MEA_dev_LDH: CCTE's Lactate Dehydrogenase Assay for Cytotoxicity in the Neural Network Formation Assay, Shafer Lab (AID 2284068; active = hit-call score of the fitted dose curve at least 0.9, where 1 is the maximum;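 also: exposure for twelve days from plating with re-dosing on DIV 5 and 9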). An outline of the steps:
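Developing rat cortical networks on MEA plates are exposed to compound for 12 days from plating. LDH activity is measured spectrophotometrically, with DMSO as baseline.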

A short description of test [12]: UKN5_HCS_SBAD2_neurite_outgrowth: University of Konstanz (UKN) Leist Lab Neurite Outgrowth Assay in human iPSC-derived immature Dorsal Root Ganglia Neurons (UKN5) (AID 2284070). To be noted: actives raise or lower the signal. In outline: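 Neurite area from calcein-AM high-content images after 24 h exposure (staining included), with H-33342 for viability, fitted both directions against DMSO. Cells: thawed immature SBAD2 peripheral neurons, 100.000 cells/cm2, with CHIR99021, SU5402, DAPT; dosing 1 h after seeding.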

Test [13] is described as follows: CCTE_Shafer_MEA_dev_AB: CCTE's Alamar Blue Assay for Cytotoxicity in the Neural Network Formation Assay, Shafer Lab (AID 2284083; active = hit-call score of the fitted dose curve at least 0.9, where 1 is the maximum;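 also: resazurin reduction fluorescence as viability of cultured neurons; twelve days of exposure from plating with re-dosing on DIV 5 and 9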). An outline of the steps: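 Cytotoxicity companion to the developmental MEA: primary rat cortical neurons, 12-day exposure starting day 0, compound refreshed DIV 5 and 9; resazurin fluorescence, fitted against DMSO vehicle.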
A general note: Alamar Blue is a resazurin reagent that responds to reducing activity.

Test [14] can be described thus: CCTE_Shafer_MEA_acute_LDH: CCTE's Lactate Dehydrogenase Assay for Cytotoxicity in the Neural Acute Assay, Shafer Lab (AID 2284086; active = hit-call score of the fitted dose curve at least 0.9, where 1 is the maximum;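 also: active means LDH release rises above DMSO vehicle level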). An outline of the steps:
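LDH released during 40 min compound exposure of primary rat cortical cultures, quantified by absorbance at 490 nm in collected medium. Fitting direction positive versus DMSO vehicle.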

Test [15] is described as follows: CCTE_Shafer_MEA_dev_mutual_information_norm: CCTE's Neural Network Formation Assay for Mutual Information Normalization, Shafer Lab (AID 2284091).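 As to AC50: mutual information between electrodes summarised as area under curve across four recording days; potency is for a decrease in mutual information relative to DMSO.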 An outline of the steps: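 Exposure of primary rat cortical neurons began at plating and ran to DIV 12, with full media and treatment renewal after DIV 5 and 9 recordings. Mutual information AUC (DIV 5–12) was analysed for loss versus DMSO.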

Test [16] can be described thus: CCTE_Shafer_MEA_dev_correlation_coefficient_mean: CCTE's Neural Network Formation Assay for Mean Correlation Coefficient, Shafer Lab (AID 2284093).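 As to AC50: well mean pairwise spike train correlation integrated as AUC over recording days 5 to 12; potency fitted for loss of correlation relative to DMSO vehicle wells.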 An outline of the steps:
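Extracellular firing from rat cortical networks on 48-well MEAs, DMSO-referenced, negative fitting direction. Compound present from plating to DIV12; mean pairwise correlation per well integrated over DIV5–12 recordings by trapezoidal AUC.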

A short description of test [17]: UKN2_HCS_IMR90_neural_migration: University of Konstanz (UKN) Leist Lab Neural Crest Cell Migration Assay in human induced IMR90 Pluripotent Stem Cells (UKN2) (AID 2284204). To be noted: actives raise or lower the signal. In outline: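 Using a 96-well stopper format with PLO/laminin/fibronectin coating, neural crest cells from iPSC migrate in cytokine-supplemented N2-S medium; after 24 h, chemicals are applied for a further 24 h, then cells are imaged after dye staining.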

Test [18] in a line: UKN4_HCS_LUHMES_neurite_outgrowth: University of Konstanz (UKN) Leist Lab Neurite Outgrowth Assay in human LUHMES cells (UKN4) (AID 2284206). To be noted: actives raise or lower the signal. In outline: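 After 24 h compound treatment beginning shortly after replating of 2-day-differentiated LUHMES cells, calcein-AM and H-33342 live staining allowed high-content imaging of neurite area and viability. Fitted bidirectionally against DMSO.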

Where “and” joins values, the source holds several entries; their conditions need not be identical. Equal entries are not always repeated. Records with an inconclusive call do not appear. The source holds several records for some structures; these can differ, active in one and inactive in another. Calls of active or inactive are those of the source. The calls were made as follows, unless noted: active = hit-call score of the fitted dose curve at least 0.9, where 1 is the maximum; inactive = score below 0.9.

One may read the AC50 as the concentration at which the activity in the assay is half-maximal. For the compound `CC[C@H](C)[C@H]1O[C@]2(C=C[C@@H]1C)C[C@@H]1C[C@@H](C/C=C(\C)[C@@H](O[C@H]3C[C@H](OC)[C@@H](O[C@H]4C[C@H](OC)[C@@H](NC)[C@H](C)O4)[C@H](C)O3)[C@@H](C)/C=C/C=C3\CO[C@@H]4[C@H](O)C(C)=C[C@@H](C(=O)O1)[C@]34O)O2`, the concentration at half-maximal activity (AC50) in test [1] was 20.1 nM (active) and 1.89 nM (active); in test [2] it was 220 nM (active) and 2.96 nM (active); in test [3], 0.16 µM (active); in test [4] it was 47.4 nM (active) and 4.79 nM (active); in test [5] it was 106 nM (active) and 9.12 nM (active); with DIO2 (gene 1734), 31.3 µM (active). Further, the half-maximal activity concentration (AC50) is 13 nM (active) and 2.69 nM (active) in [6]; 5.01 nM (active) and 3.04 nM (active) in [7]; 55.1 nM (active) and 5.93 nM (active) in test [8]; 0.517 µM (active) in test [9]; 33.6 µM (active) in the test with DIO3 (gene 1735); 1.52 µM (active) in test [10]. For the same compound, the AC50 in test [11] is 145 nM (active) and 0.883 nM (active); in test [12], 1.12 µM (active); in [13], 656 nM (active); in test [15] it was 0.981 nM (active) and 1.87 nM (active); in test [16], 318 nM (active) and 15.9 nM (active); in test [17], 4.54 µM (active) and 1.96 µM (active). The AC50 in test [18] is 1.79 µM (active). Further, the outcome in test [3], in test [9] and in [14] was inactive.
As to `CCOC(=O)CC(SP(=O)(OC)OC)C(=O)OCC` (stereo not given), the compound was called inactive in test [1], in test [2], in [3], in [4], in test [5] and in [6]. Besides, the call in [7], in [8], in test [9], in [10], in test [11] and in test [12] was inactive. For the same compound, the call in [15], in test [16], in test [17] and in [18] was inactive.
Turning to `C#CCC1=C(C)C(OC(=O)C2C(C=C(C)C)C2(C)C)CC1=O` (stereo not given), the compound was classed as inactive in test [1], in test [2], in [4], in test [5], in test [6] and in [7]. In addition, the call in [8], in [13] and in [14] was inactive. In addition, the AC50 in [3] was 9.95 µM (active); with DIO2 (gene 1734) it was 42.4 µM (active); in test [9], 2.64 µM (active); in the test on DIO3 (gene 1735), 34.5 µM (active); in [15], 0.303 µM (active); in test [16], 3 µM (active).
For `C[Si](Cn1cncn1)(c1ccc(F)cc1)c1ccc(F)cc1`, the compound was called inactive in test [1], in test [2], in test [3], in test [4], in test [7] and in [8]. Further, the result in [13], in test [14] and in test [16] was inactive. In addition, the AC50 was 4.71 µM (active) in test [5]; 5.85 µM (active) in test [6]; 20.1 µM (active) in test [9]; 22.5 µM (active) in test [11]; 1.61 µM (active) in [15].
For `CC(=NC#N)N(C)Cc1ccc(Cl)nc1`, the compound was called inactive in [1], in test [2], in test [3], in [4], in [5] and in test [6]. In addition, the outcome in test [7], in test [8], in test [9], in [10], in [12] and in test [13] was inactive. For the same compound, the outcome in test [15], in [16], in [17] and in test [18] was inactive.
In the case of `CCOP(=O)(NC(C)C)Oc1ccc(SC)c(C)c1` (stereo not given), the AC50 in test [1] was 17.3 µM (active); in test [2], 31.5 µM (active); in [4] it was 79.5 µM (active); in [5], 51 µM (active); in [6], 21 µM (active); in [7] it was 10.1 µM (active). Further, the half-maximal activity concentration (AC50) in test [8] was 61.4 µM (active); in test [9], 11.7 µM (active); in [11] it was 51 µM (active); in test [15], 36.3 µM (active); in test [16] it was 90.9 µM (active). The call in [1], in [2], in test [3], in test [4], in [5] and in test [6] was inactive. For the same compound, the outcome in test [7], in test [8], in test [9], in test [11], in [13] and in test [14] was inactive. For the same compound, the call in [15], in test [16] and in test [17] was inactive.
On to `CC(C)=CC1C(C(=O)OCN2C(=O)C3=C(CCCC3)C2=O)C1(C)C` (stereo not given), for which the result in test [1], in test [2], in [3], in [4], in test [6] and in test [7] was inactive. Further, the compound was called inactive (in test [8]; in test [9]; in the test with DIO3 (gene 1735); in test [13]; in test [14]; in [15]). For the same compound, the outcome in test [16] was inactive. In addition, the figures for the AC50 (in [5]; in the test on DIO2 (gene 1734); in test [11]) were 1.98 µM (active), 70 µM (active) and 10 µM (active), respectively.
